Screening results as filed in PubChem.
ATXN2 expr inh: inhibitors of ATXN2 expression | hit rate 0.72% among 360,000 | HEK-293 ATXN2-luciferase reporter, luminescence, 24 h | AID 1745845 | Potency, µM (highest dose often 57 µM), without a hit: top-dose activity change, negative = inhibition, usual class: inhibitors; note: % is set by controls: 0 for no effect and ±100 for the full control effect; nearly all actives have a fitted effect of over 55% in size
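qHTS (up to 57 uM final) was run with 24 h compound exposure of reporter cells at 37 °C. Each well was multiplexed: SteadyGlo luminescence measured ATXN2-luciferase expression after a fluorogenic Gly-Phe-AFC viability readout (25 uM final).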
A549 viability: kills or reduces viability of A549 cells in Nrf2 counter-screen | A549 ARE-Fluc cells, CellTiter-Fluor viability, 18-24 h | hit rate 0.16% among 390,000 | Potency, µM (highest dose often 46 µM), for the others: at the highest dose activity change, negative = cytotoxicity, usual class: inhibitors; note: % is set by controls: 0 for no effect and ±100 for the full control effect
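A549 ARE-Fluc cells in 5% FBS OPTI-MEM, 5000 cells/well, rested 2 h then exposed to compounds in concentration-response for 18-24 h at 37 °C. Viability by CellTiter-Fluor fluorescence (Ex 405/Em 525) after 30 min; luciferase luminescence (BugLite, 15 min, RT) read afterwards.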
ATXN viability: reduces viability in counter-screen for ATXN expression inhibitors; S2 cells (HEK-293 line with an ATXN2-luciferase reporter) viability, CellTiter-Fluor protease fluorescence, 24 h; Potency, µM (top dose mostly 56.7 µM), actives largely listed as cytotoxic; hit rate 0.49% among 400,000; AID 651635; note: nearly all actives have a fitted effect of over 40% in size
Nrf2 ARE act: activates Nrf2 signaling | AID 624171 | Potency, µM (series often up to 46.1 µM), for inactives: at the top dose activation, hits mostly activators | AREc32 ARE-luciferase reporter (MCF7-derived line), luminescence, 24 h | hit rate 0.31% among 410,000; note: % of control where 0% means no effect; nearly all actives have a fitted effect of over 65% in size
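AREc32 cells carrying an ARE-driven firefly luciferase reporter were seeded at 1000 cells/well in OPTI-MEM with 5% FBS, then exposed to compound for 24 hr at 37 deg C. Luminescence was read with Steady-Glo after 30 min at RT.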
Nrf2 block: Nrf2 pathway inhibition. A549 ARE-Fluc reporter, luciferase luminescence, 18-24 h. Potency, µM (top dose mostly 46 µM), for inactives: top-dose activity change, negative = inhibition, usual class: inhibitors. hit rate 2.1% among 360,000. AID 504444; note: % is set by controls: 0 for no effect and ±100 for the full control effect; nearly all actives have a fitted effect of over 60% in size
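Concentration-response testing used A549 ARE_Fluc cells at 5000 cells/well. Following an 18-24 h compound incubation, viability was read by fluorescence (Ex 405/Em 525) and luciferase output by luminescence.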
Active calls of the source: *; i = inactive; ? = inconclusive; nt = no result shown; [ ] = dose if it differs, or a comment. A selection: hits, their analogues and other compounds. The true share with any hit is near 2.9%. Calls come from the whole dose curve; as a rule, active = well fitted curve in the direction sought with a large enough effect; inconclusive = small, poorly fitted or top-dose-only effect, or another doubt; inactive = no such curve, though single readings can be large; an effect the other way counts as inactive or inconclusive. Potency is the fitted concentration of half-maximal effect.

SMILES	ATXN2 expr inh	A549 viability	ATXN viability	Nrf2 ARE act	Nrf2 block
O=c1cc(C(Cl)(Cl)Cl)oc2c1ccc1ccccc12	?	?	nt	12.6µM*	20.6µM*
Cc1ccc(/C=C/C(=O)c2ccc([N+](=O)[O-])o2)cc1	?	-8.9%	8.91µM*	?	2.2%
COc1ccc(Cl)cc1C(=O)Nc1ccc(-c2nnc3n2CCCCC3)cc1	-28.8%	-13.5%	i	-0.4%	23.1µM*
Oc1c(CN2CCCCC2)cc(COCc2ccccc2)c2cccnc12	3.16µM*	?	?	7.6%	?
c1ccc(C(Cc2nc(-c3ccncc3)no2)c2ccccc2)cc1	-12.6%	-14.7%	i	3.1%	8.2µM*
COc1ccccc1NCC(=O)N/N=C/c1c(O)ccc2ccccc12	2.51µM*	-10.6%	i	-1.2%	?
CCCCCc1nc(N)c(C#N)c(-c2ccco2)c1CCCC	-3.4%	3.2%	i	4.8%	-8.4%
COc1cccc(Cn2cnc3c2c(=O)n(C)c(=O)n3C)c1	nt	-1.1%	nt	-0.7%	13µM*
COc1ccccc1N1CCN(S(=O)(=O)c2c(C)sc3ncn(CC(=O)Nc4ccc(C(F)(F)F)cc4)c(=O)c23)CC1	12.2%	2.3%	?	0.4%	-1.0%[9.27 µM]
COc1ccc(CCn2c(=S)[nH]c(=O)c3nccnc32)cc1OC	nt	?	nt	nt	18.4µM*
O=C1NC(=Nc2ccccc2)S/C1=C\C=C\c1ccco1	10.7%	?	?	7.08µM*	10.3%
CC(C)(C)c1ccc(C(=O)Nc2cc(-c3ccccc3)nn2-c2ccccc2)cc1	5.6%	-7.5%	i	-1.0%	nt
Cc1ccc(C)c(Nc2nc3c(S(=O)(=O)c4ccc(Br)cc4)nnn3c3ccsc23)c1	nt	?	nt	0.2%	?
Cn1c(N)c(C(=O)COC(=O)c2ccccc2C(=O)c2ccc(Cl)c([N+](=O)[O-])c2)c(=O)n(C)c1=O	?	-8.8%	nt	?	14.3%
Fc1cccc(Cl)c1Cn1nnc2c(NCc3ccncc3)ncnc21	-24.9%	-0.8%	i	0.9%	23.1µM*
CS(=O)(=O)N(Cc1ccccc1)c1ccc(C(=O)Nc2ccc(Cl)cc2)cc1	?	-7.4%	31.6µM*	-6.2%	-4.6%
COc1cc(OC)cc(C(=O)Nc2cccc(NC(=O)c3cc(OC)cc(OC)c3)n2)c1	-13.3%	-12.7%	?	-0.1%	?
CSc1ccc(-c2cc(=O)c3ccccc3o2)cc1	36.5%	9.1%[1.84 µM]	i	2.82µM*	?
C=CCC(c1ccccc1)N(C(C)=O)c1ccco1 (stereo unspecified)	1.1%	-3.7%	i	-0.7%	?
O=C(Nc1nc(-c2ccccn2)cs1)c1cccc(S(=O)(=O)N2CCOCC2)c1	nt	?	?	0.7%	3.26µM*
C=CCC(Nc1ccccc1)C12C=CC(O1)C(C(=O)OC)=C2C(=O)OC (stereo unspecified)	?	-19.0%	nt	11.2µM*	?
Cc1cccn2c(=O)c(C(=O)NC(C)c3ccccc3)c(O)nc12 (stereo unspecified)	-19.2%	?	?	-0.2%	6.51µM*
COc1ccc2nc(SCCOC(=O)Nc3ccc(Cl)cc3)nc(C)c2c1	-32.8%	?	i	0.2%	23.1µM*
COc1ccc(NC(=O)c2ccccn2)cc1OC	nt	-3.3%	i	4.9%	26.8%
COc1ccc(S(=O)(=O)N(C(=O)c2ccncc2)c2ccc3oc4c(c3c2)CCCC4)cc1	-23.5%	?	?	1.2%	?
SMILES	ATXN2 expr inh	A549 viability	ATXN viability	Nrf2 ARE act	Nrf2 block
COc1ccc(C(=O)C2CCCN(Cc3cnc(N4CCOCC4)s3)C2)cc1F (stereo unspecified)	?	-0.2%	?	2.9%	?
COc1ccccc1-c1nnc(NC(=O)C2CCCN2S(=O)(=O)c2cccs2)o1 (stereo unspecified)	nt	nt	i	8.6%	nt
CCOC(=O)c1ccc(NC(=O)CSc2c3c(nc4cc(Cl)ccc24)CCCC3)cc1	nt	0.3%	nt	?	-18.3%
CCN(Cc1ccccc1)C(=O)c1ccc(NC(=O)c2ccc(OC)cc2)cc1	-15.3%	-14.6%	i	-0.2%	23.1µM*
O=C(NC1CCCc2c1cnn2-c1ccccc1F)c1ccccn1 (stereo unspecified)	nt	0.2%	i	3.3%	?
COc1ccc2nc3c(cc2c1)c(NC(=O)c1cccs1)nn3CC(C)C	-21.1%	-4.0%	i	8.1%	nt
CCCC(C(=O)NC(C)(C)C)N(CC1CCCO1)C(=O)CNS(=O)(=O)c1ccc(F)cc1 (stereo unspecified)	10.3%	-7.2%	?	-0.4%	?
COc1ccc(NC(=O)CCCSc2nc(-c3ccco3)cc(C(F)(F)F)n2)cc1OC	-30.6%	-17.4%	?	-0.4%	20.6µM*
Cc1cc(C)cc(N(CC(=O)NC2CCCCC2)C(=O)CCCC(=O)Nc2ccccn2)c1	-10.0%	?	i	-0.3%	20.6µM*
CCOc1ccc(NC(=S)NC(=O)/C=C/c2ccc(OC)c(OC)c2)c([N+](=O)[O-])c1	?	?	?	-0.9%	20.6µM*
O=C(NCc1nnc(-c2cc3ccccc3[nH]2)s1)c1ccccc1	nt	0.5%	nt	nt	31.4%
COc1ccccc1CN(C)C(=O)c1cc(S(=O)(=O)N2CCCCCC2)ccc1OC	nt	nt	i	-2.7%	nt
N#CC1=C(N)C(C#N)(C#N)C(c2ccncc2)C2CN(C(=O)OCc3ccccc3)CC=C12 (stereo unspecified)	-9.9%	-16.0%	i	?	23.1µM*
COC1=C(Nc2ccccc2)C(=O)c2ccccc2C1=O	-18.7%	-2.0%	?	0.3%	-0.8%
O=S(=O)(Nc1cccc(Oc2cnccn2)c1)c1ccc(F)cc1	2.9%	7.4%	i	3.1%	-2.3%
OCCC1CN(Cc2c(F)cccc2Cl)CCN1C1CCCCC1 (stereo unspecified)	-12.7%	-5.7%	i	-0.2%	-4.3%
Cc1oc2c(c(C)cc3oc(=O)c(CC(=O)N[C@@H](CC(C)C)C(=O)O)c(C)c32)c1C	-17.9%	5.0%	i	-0.1%	7.3%
Cc1ccc(C(C)C)cc1NC(=O)Nc1ccc([N+](=O)[O-])cc1	nt	?	?	-0.7%	20.6µM*
CCOc1cccc(C(=O)Nc2nc(-c3ccc(S(=O)(=O)N4CCOCC4)cc3)cs2)c1	-16.8%	0.4%	i	0.6%	nt
COc1ccc(C)cc1NC(=O)c1cccc(-c2ccc(OC(C)=O)cc2)c1	-34.8%	-23.9%	i	3.7%	16.4µM*
C#CCOCCOCCOCCNc1nc(N2CCN(C(=O)CCCCCCCCCCNC(=O)[C@@H](CCSC)n3cc(CCO)nn3)CC2)nc(N2CCN(C(=O)CCCCCCCCCCNC(=O)[C@H]([C@@H](C)CC)n3cc(CCCCCN)nn3)CC2)n1	28.2µM*	?	14.1µM*	-3.0%	?
COc1ccc(C(=O)N2CCN(c3nc4ccccc4o3)CC2)cc1OC	?	1.7%	i	0.4%	18.4µM*
CC(=O)Nc1ccc(N=Nc2ccccc2)cc1[N+](=O)[O-]	25.3%	0.1%	i	7.94µM*	?
O=C(O)c1cccc(N/N=C(\N=Nc2ccccc2)c2ccccc2)c1	?	-22.6%	?	6.4%	-2.5%
